Shiga toxin inh – Shiga toxin inhibition | Vero cells, Shiga toxin protein synthesis inhibition reporter | inhibition, % at 38.7 µM | 9.2% of 290,000 active; in the data active means inhibition mostly above about 28%, no sharp cut-off; inactive means mostly below about 43%
AmpC inh no detg – inhibitors of E. coli AmpC beta-lactamase without detergent; P00811; AmpC nitrocefin hydrolysis, absorbance 480 nm, 0.0001% Triton; Potency, µM (series often up to 57.1 µM), hits mostly inhibitors; 0.52% of 330,000 active; AID 485341; further: nearly all actives have a fitted effect of over 20% in size
Target sequence (P00811 whole entry, looked up): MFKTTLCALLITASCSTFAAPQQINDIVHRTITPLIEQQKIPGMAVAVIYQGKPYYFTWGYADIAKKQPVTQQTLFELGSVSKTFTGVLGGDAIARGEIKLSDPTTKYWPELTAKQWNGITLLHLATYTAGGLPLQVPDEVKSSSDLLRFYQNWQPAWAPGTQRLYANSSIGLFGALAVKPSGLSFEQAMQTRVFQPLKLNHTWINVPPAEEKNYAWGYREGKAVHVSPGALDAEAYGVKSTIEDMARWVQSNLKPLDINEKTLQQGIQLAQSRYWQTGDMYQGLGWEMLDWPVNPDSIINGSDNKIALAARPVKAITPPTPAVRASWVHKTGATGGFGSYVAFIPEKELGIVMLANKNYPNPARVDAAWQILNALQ
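20 mM phosphate pH 7.0 + 0.01% (detergent screen) or 0.0001% Triton X-100; 5.3 nM AmpC reagent; cpd preinc 15 min RT; nitrocefin (800 uM stock) to start; A480 q20 s × 4 min; Activity was normalised to no-enzyme and no-compound control wells.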
AmpC detergent – blocks E. coli AmpC beta-lactamase in detergent assay. P00811. AmpC hydrolysis of nitrocefin, absorbance 480 nm, 0.01% Triton. Potency, µM (top dose mostly 114 µM), most hits filed as inhibitors. 0.041% of 370,000 active. AID 485294; further: nearly all actives have a fitted effect of over 25% in size
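AmpC (5.3 nM in the dispensed reagent) in 20 mM phosphate pH 7.0 with 0.01% (detergent screen) or 0.0001% Triton X-100 was preincubated with compounds for 15 min at room temperature. Nitrocefin was then added from an 800 uM solution, and hydrolysis was followed at 480 nm.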
AMA1-RON2 inh – inhibitors of Plasmodium falciparum AMA1-RON2 interaction. Potency, µM (titrated, usually from 58.2 µM), most hits filed as inhibitors. 0.2% of 360,000 active. AlphaScreen AMA1-biotinylated RON2 peptide binding; further: nearly all actives have a fitted effect of over 45% in size
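AMA1 (3D7) with his tag at 25 nM final met compounds first, then biotinylated RON2 peptide at 25 nM; detection used donor plus acceptor beads, 10 µg/mL apiece, read by AlphaScreen after 30 min at room temperature.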
CHX counter – affects cycloheximide protein synthesis inhibition readout, counter-screen; cell reporter, cycloheximide protein synthesis inhibition counterscreen; max response, %; 12% of 300,000 active; in the data active means max response mostly above about 13%, no sharp cut-off; inactive means mostly below about 14%; further: read at 38.3 µM for the half of the compounds with a filed dose
SARS PLP yeast – blocks SARS-CoV papain-like protease in a yeast assay | S. cerevisiae expressing SARS-CoV PLpro, growth rescue | Potency, µM (titrated, usually from 32.9 µM), actives largely listed as activators | 0.19% of 330,000 active | AID 485353; calls by dose curve; further: nearly all actives have a fitted effect of over 55% in size
Of the large screens only hits and unclear results are named; the others gave an inactive call. Only a selection was taken, and hits are over-represented in it overall. Unless noted, the call rests on the fitted dose curve; in most records, active means well fitted curve in the direction sought with a large enough effect; inconclusive means small, poorly fitted or top-dose-only effect, or another doubt; inactive means no such curve, though single readings can be large; an effect the other way counts as inactive or inconclusive.

CNC(=O)c1csc(-c2ccc(C)cc2)n1	Shiga toxin inh 45, AmpC detergent inconclusive, CHX counter 24
CCOC(=O)c1c(C)oc2c1c(C(c1ccccc1)N1CCOCC1)c(O)c1ccccc12 (centres undefined)	Shiga toxin inh 141, CHX counter 71
Cc1ccc(C(=O)Oc2ccc(-c3nccc(-c4ccccn4)n3)cc2)cc1	none
CN(C)c1ccc(C(=O)Nc2cccc(S(=O)(=O)N3CCCC3)c2)cc1	AmpC inh no detg 28µM (no result: Shiga toxin inh, CHX counter)
O=C1/C(=C\c2ccc([N+](=O)[O-])cc2)CCc2ccccc21	CHX counter 26
COc1ccccc1C(=O)N1CCN(C(=O)COc2cccc(C)c2)CC1	none
O=C(Cc1ccc(F)cc1)NCCc1ccccc1	none
O=C(Nc1cccc(NC(=O)c2ccc(-c3cccc(Br)c3)o2)c1)c1ccco1	Shiga toxin inh 72.9, CHX counter 58.4
Cc1cc(C2=NNC(=NC3CC3)SC2)c(C)n1-c1c(C)n(C)n(-c2ccccc2)c1=O	AmpC detergent inconclusive
O=C1CCC([N+](=O)[O-])C(c2ccc(F)c(Br)c2)N1 (centres undefined)	none
COc1ccc(C(=O)Nc2cccc(N(C)S(C)(=O)=O)c2)cc1OC	Shiga toxin inh 60, CHX counter 26
N#CCC(=O)N/N=C1\CCCCC1C1CCCCC1 (centres undefined)	none
CCOc1ccc(NC(=O)c2nn(C)cc2Br)cc1	AmpC detergent inconclusive, CHX counter 15.3
COc1cccc(-c2nc(NCc3cccnc3)c3ccccc3n2)c1O	CHX counter 19
CCOc1ccc(NC(=O)[C@H]2O[C@@H]3OC(C)(C)O[C@@H]3[C@H]3OC(C)(C)O[C@H]32)cc1	none (no result: Shiga toxin inh, AmpC inh no detg, AMA1-RON2 inh, CHX counter, SARS PLP yeast)
O=C(Nc1ccc(Cl)cc1C(=O)Nc1ccncc1)c1ccco1	none
O=C(CNCc1ccccc1)NC1C2CC3CC(C2)CC1C3 (centres undefined)	AmpC detergent inconclusive, CHX counter 14 (no result: Shiga toxin inh)
OC(COc1ccc2ccccc2c1)CN1CCN(c2ccc(F)cc2)CC1 (centres undefined)	AmpC inh no detg 40µM, AmpC detergent inconclusive
CCC(Oc1ccc(Cl)cc1)C(=O)N1CC(=O)Nc2ccccc21 (centres undefined)	none
Cc1ccc(OCC(=O)NCC(=O)Nc2ccc(F)c(F)c2F)c([N+](=O)[O-])n1	none
O=c1c2[nH]c3ccccc3c2ncn1Cc1ccco1	none
S=C(Nc1ccc(Oc2ccccc2)cc1)N1CCOCC1	CHX counter 12
Oc1ccc(Nc2nc(-c3ccc(O)cc3)cs2)cc1	Shiga toxin inh 80, AmpC inh no detg inconclusive, CHX counter 54
CCCCOc1ccc(C(C)NC(=O)CCS(=O)(=O)Cc2ccc(C)cc2)cc1 (centres undefined)	none
CC(C)NC(=O)NC(=O)COC(=O)c1cc[n+]([O-])cc1	none
Cc1ccccc1-c1nnn(CC(=O)NCc2ccc3c(c2)OCO3)n1	none
COc1ccccc1OCc1nc(C#N)c(N2CCC(C(N)=O)CC2)o1	none
Cc1cccc(CN2C(=O)N/C(=C/c3cc(C)n(-c4cc(C)ccn4)c3C)C2=O)c1	none
CSCc1ccc(C(=O)NCc2ccccc2)cc1	CHX counter 31
Nc1nc(-c2ccccc2)cs1	Shiga toxin inh 35, CHX counter 29
CC(=O)Nc1cccc(OCC(=O)NCCC2=CCCCC2)c1	Shiga toxin inh 29, CHX counter 23
Cc1cc(C(=O)Nc2ccccn2)cs1	Shiga toxin inh 48.1, CHX counter 37.4
CCCC(=O)OCC(=O)Nc1ccc(N=Nc2ccccc2)cc1	Shiga toxin inh 83.5, AmpC detergent inconclusive, CHX counter 62.2
OCCC1CN(Cc2cccn2-c2ccccn2)CCN1C1CCCCC1 (centres undefined)	none
COc1ccc(Nc2cc(Nc3ccccc3)ncn2)cc1	Shiga toxin inh 49, CHX counter 31
COC(=O)C1=C(C(=O)OC)[C@@H]2N(Cc3ccccc3)c3ccccc3[C@@]23C[C@@H](C(=O)OC)N(C(=O)CC(C)C)C3=N1	none
O=C(Nc1nnc(SCc2ccc(F)cc2)s1)c1ccccn1	Shiga toxin inh 93.3, CHX counter 40.0
N/C(Cc1ccc(Cl)cc1Cl)=N\OC(=O)Cc1cccs1	Shiga toxin inh 51, CHX counter 36
S=c1[nH]nc([C@@H]2C[C@H]2c2ccccc2)n1-c1ccccc1	none
Cc1cccc2sc(NC(=O)CSCc3ccccc3)nc12	AmpC inh no detg inconclusive, CHX counter 18
Cn1cc(Cl)c(C(=O)Nc2nccs2)n1	Shiga toxin inh 71.1, CHX counter 40.4
O=C(Nc1nc2c(Cl)c(Cl)ccc2s1)C1CC1	Shiga toxin inh 28, CHX counter 25
COc1ccccc1C(=O)NC(=S)Nc1cccc2cc(O)ccc12	none (no result: Shiga toxin inh, AmpC inh no detg, AmpC detergent, CHX counter, SARS PLP yeast)
O=C(NCc1ccc2c(c1)OCO2)c1c(F)c(F)c(F)c(F)c1F	AmpC detergent inconclusive
COC(=O)c1sccc1-n1cccc1C(=O)C(=O)N1CCCC1	none
COc1ccc(/C=C/C2=Nc3ccccc3NC(C)(C)C2)cc1OC	Shiga toxin inh 59, CHX counter 42
CC(=O)c1cccc(NC(=S)NC(=O)c2ccccc2C)c1	AmpC detergent inconclusive
COc1ncccc1-c1nnn(-c2ccc(F)cc2)n1	Shiga toxin inh 71.0, CHX counter 54.4
CC(C)C(=O)Nc1sc2c(c1-c1nc3ccccc3[nH]1)CCCC2	none
COc1ccc(C2Nc3ccccc3C(=O)N2Cc2ccco2)cc1COc1ccc([N+](=O)[O-])cc1 (centres undefined)	none
COc1ccc(-c2cc3nc(CCl)[nH]c(=O)c3s2)cc1	none
COc1cc(C=Nc2c(C)cc(C)cc2C)ccc1OC(C)=O	none
c1ccc(C(Cc2nc(-c3ccccn3)no2)c2ccccc2)cc1	Shiga toxin inh 94, CHX counter 56
CCCCOc1cccc(NC(=O)CSc2nccn2C)c1	CHX counter 8.8
CCN(CC)C(=S)Nc1ccc(C(=O)OC)cc1	none
CCOC(=O)CSc1nc(C)c2cc(C)c(C)cc2n1	none

Screening results from PubChem BioAssay.
